Measured values as given in paper PMC7862700, “An all-to-all approach to the identification of sequence-specific readers for epigenetic DNA modifications on cytosine”.

Key:
Assay in all cases: DAPPL (digital affinity profiling via proximity ligation, sequencing); 10 mM Tris-HCl pH 7.5, 50 mM NaCl, 1 mM DTT, 4% glycerol, room temperature, 30 min; GST-TFs on glutathione beads, 16-mer random dsDNA library, 0.1% formaldehyde crosslink after washing; high values mean tight binding
FEV = molecular target: T1, FEV (Homo sapiens, UniProt Q99581 1-238); details: protein: recombinant; tags: N-terminal GST; dsDNA, one strand shown
T1 sequence: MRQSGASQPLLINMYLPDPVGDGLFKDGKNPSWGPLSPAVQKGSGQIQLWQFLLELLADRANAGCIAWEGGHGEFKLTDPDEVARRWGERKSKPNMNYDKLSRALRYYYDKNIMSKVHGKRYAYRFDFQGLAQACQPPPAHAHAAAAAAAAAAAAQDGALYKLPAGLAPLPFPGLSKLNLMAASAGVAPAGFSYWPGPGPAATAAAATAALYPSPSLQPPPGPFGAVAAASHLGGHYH
Summary of the method: (§1)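 Binding signal is each hexamer's read frequency for a factor divided by its frequency in the tag-only sample. The factors were GST-fused human transcription factors from yeast, captured on glutathione beads, DNA-barcoded and pooled with that sample. Pools were incubated with 200 nmole of a random double-stranded 16-mer DNA library in Tris/NaCl/DTT/glycerol buffer at room temperature for 30 min, then washed, crosslinked with 0.1% formaldehyde, proximity-ligated with BsaI/T4 ligase (1 h, 37 °C), PCR-amplified and sequenced on an Illumina NextSeq500.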

ETV5 = ETV5 (Homo sapiens, UniProt P41161 1-510); details: protein: recombinant; tags: N-terminal GST; dsDNA, one strand shown
Chain of ETV5 (P41161 whole entry): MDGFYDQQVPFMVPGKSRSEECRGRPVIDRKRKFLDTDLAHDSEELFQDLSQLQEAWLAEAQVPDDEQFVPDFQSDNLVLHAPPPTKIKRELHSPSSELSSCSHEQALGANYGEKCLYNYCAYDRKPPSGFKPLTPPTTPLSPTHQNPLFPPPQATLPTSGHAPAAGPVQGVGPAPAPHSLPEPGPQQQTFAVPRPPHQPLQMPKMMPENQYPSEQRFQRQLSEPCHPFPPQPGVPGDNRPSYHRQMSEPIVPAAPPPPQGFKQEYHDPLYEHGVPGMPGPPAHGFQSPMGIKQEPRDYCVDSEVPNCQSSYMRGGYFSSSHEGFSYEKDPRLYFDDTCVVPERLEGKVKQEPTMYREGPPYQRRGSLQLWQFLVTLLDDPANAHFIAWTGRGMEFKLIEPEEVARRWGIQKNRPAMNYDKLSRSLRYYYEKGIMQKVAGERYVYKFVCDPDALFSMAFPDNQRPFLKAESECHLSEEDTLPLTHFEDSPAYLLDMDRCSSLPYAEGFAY
Summary of the method: as §1

HSF1 = HSF1 (Homo sapiens, UniProt Q00613 1-529); details: protein: recombinant; tags: N-terminal GST; chain copies: 3; dsDNA, one strand shown
Chain of HSF1 (Q00613 whole entry): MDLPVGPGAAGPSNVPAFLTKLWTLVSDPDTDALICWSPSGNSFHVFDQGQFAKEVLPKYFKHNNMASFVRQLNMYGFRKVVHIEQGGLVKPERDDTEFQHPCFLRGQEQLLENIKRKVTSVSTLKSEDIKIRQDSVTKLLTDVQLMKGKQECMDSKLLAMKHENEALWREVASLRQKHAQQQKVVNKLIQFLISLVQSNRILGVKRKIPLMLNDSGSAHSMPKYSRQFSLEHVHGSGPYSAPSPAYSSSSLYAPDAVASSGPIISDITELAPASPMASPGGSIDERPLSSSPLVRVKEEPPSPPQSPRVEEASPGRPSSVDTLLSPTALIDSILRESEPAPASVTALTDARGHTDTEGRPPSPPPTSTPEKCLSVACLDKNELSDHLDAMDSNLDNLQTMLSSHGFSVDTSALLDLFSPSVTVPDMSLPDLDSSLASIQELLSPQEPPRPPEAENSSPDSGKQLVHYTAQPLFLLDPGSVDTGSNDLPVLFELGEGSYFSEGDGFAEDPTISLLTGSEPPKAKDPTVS
Summary of the method: as §1

SPIC = molecular target: T2, SPIC (Homo sapiens, UniProt Q8N5J4 1-248); details: protein: recombinant; tags: N-terminal GST; dsDNA, one strand shown
T2 sequence: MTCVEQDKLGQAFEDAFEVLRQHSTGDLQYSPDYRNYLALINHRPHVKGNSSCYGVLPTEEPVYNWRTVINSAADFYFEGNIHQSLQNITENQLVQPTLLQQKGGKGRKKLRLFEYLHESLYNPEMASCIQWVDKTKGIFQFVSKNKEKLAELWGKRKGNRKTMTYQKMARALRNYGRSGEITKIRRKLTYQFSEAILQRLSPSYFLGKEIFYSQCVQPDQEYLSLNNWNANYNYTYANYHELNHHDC
Summary of the method: as §1

ELF4 = ELF4 (Homo sapiens, UniProt Q99607 1-663); details: protein: recombinant; tags: N-terminal GST; dsDNA, one strand shown
Chain of ELF4 (Q99607 whole entry): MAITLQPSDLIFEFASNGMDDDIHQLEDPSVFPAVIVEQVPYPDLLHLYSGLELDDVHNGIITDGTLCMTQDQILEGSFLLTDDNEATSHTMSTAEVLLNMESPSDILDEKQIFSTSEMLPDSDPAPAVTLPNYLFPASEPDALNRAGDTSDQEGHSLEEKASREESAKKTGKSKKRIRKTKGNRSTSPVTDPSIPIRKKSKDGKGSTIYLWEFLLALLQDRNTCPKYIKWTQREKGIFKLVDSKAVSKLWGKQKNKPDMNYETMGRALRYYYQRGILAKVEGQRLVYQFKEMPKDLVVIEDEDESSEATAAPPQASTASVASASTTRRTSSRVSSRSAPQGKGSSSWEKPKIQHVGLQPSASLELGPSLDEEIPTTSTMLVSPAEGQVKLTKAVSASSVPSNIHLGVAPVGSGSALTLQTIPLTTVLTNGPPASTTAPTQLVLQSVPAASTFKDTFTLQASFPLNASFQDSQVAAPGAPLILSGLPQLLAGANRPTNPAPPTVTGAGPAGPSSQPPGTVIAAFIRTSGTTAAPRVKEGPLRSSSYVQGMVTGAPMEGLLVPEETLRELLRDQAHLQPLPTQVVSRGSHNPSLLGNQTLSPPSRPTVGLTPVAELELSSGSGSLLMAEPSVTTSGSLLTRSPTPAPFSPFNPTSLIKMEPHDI
Summary of the method: as §1

ELK4 = molecular target: T3, ELK4 (Homo sapiens, UniProt P28324-2 1-405); details: protein: recombinant; tags: N-terminal GST; dsDNA, one strand shown
T3 sequence: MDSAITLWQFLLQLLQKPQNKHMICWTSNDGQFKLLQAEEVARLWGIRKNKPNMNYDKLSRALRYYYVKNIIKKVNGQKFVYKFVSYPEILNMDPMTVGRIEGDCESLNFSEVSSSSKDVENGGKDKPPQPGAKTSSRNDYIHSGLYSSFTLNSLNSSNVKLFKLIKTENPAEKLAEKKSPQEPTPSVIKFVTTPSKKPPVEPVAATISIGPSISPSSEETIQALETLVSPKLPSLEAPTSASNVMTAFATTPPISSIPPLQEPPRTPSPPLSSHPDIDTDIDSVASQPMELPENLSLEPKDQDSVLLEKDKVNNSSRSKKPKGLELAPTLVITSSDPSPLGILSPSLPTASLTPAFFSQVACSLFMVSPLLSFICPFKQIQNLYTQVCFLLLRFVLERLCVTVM
Summary of the method: as §1

ETV2 = molecular target: T4, ETV2 (Homo sapiens, UniProt O00321 1-342); details: protein: recombinant; tags: N-terminal GST; dsDNA, one strand shown
T4 sequence: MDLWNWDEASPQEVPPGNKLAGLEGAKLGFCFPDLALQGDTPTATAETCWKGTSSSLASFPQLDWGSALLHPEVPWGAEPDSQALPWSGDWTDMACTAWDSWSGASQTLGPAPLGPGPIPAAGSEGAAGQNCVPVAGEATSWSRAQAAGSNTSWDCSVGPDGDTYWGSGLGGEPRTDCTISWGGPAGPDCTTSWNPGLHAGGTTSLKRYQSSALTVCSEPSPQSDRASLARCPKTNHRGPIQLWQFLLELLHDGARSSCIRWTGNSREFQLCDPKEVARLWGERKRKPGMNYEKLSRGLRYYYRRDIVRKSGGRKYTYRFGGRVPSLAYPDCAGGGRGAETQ
Summary of the method: as §1

ELF3 = molecular target: T5, ELF3 (Homo sapiens, UniProt P78545 1-371); details: protein: recombinant; tags: N-terminal GST; dsDNA, one strand shown
T5 sequence: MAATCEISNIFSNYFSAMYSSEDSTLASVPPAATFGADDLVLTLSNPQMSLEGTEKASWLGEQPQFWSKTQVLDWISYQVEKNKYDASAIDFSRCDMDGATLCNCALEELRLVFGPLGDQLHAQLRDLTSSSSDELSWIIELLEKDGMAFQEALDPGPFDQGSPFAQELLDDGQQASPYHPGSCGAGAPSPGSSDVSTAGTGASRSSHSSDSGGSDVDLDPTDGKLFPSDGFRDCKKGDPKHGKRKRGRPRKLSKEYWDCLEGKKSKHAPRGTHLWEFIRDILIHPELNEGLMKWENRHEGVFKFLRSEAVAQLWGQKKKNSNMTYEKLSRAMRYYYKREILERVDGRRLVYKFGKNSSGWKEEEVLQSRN
Summary of the method: as §1

CRX = CRX (Homo sapiens, UniProt O43186 1-299); details: protein: recombinant; tags: N-terminal GST; dsDNA, one strand shown
Chain of CRX (O43186 whole entry): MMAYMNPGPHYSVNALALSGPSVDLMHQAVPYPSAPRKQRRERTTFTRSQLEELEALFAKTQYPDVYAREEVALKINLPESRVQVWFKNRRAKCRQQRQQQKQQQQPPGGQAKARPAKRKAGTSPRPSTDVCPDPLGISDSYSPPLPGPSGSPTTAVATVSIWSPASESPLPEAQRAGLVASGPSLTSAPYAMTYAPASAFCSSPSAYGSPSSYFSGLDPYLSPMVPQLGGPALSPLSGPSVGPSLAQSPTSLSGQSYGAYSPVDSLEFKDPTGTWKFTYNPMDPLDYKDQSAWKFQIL
Summary of the method: as §1

ETV1 = ETV1 (Homo sapiens, UniProt P50549 1-477); details: protein: recombinant; tags: N-terminal GST; dsDNA, one strand shown
Chain of ETV1 (P50549 whole entry): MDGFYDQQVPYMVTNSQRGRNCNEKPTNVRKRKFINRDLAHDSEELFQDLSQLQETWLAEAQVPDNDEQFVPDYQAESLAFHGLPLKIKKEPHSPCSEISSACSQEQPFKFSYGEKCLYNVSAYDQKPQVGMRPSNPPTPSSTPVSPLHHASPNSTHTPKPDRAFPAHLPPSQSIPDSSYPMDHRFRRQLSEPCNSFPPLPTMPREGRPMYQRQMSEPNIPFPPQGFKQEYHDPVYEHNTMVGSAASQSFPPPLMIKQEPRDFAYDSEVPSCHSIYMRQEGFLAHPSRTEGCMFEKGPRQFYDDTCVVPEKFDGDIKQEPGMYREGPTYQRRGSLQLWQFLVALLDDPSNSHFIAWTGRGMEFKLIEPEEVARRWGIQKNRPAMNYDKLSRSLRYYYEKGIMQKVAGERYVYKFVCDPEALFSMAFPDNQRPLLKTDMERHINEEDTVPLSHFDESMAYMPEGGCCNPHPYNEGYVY
Summary of the method: as §1

ERF = molecular target: T6, ERF (Homo sapiens, UniProt P50548 1-548); details: protein: recombinant; tags: N-terminal GST; dsDNA, one strand shown
T6 sequence: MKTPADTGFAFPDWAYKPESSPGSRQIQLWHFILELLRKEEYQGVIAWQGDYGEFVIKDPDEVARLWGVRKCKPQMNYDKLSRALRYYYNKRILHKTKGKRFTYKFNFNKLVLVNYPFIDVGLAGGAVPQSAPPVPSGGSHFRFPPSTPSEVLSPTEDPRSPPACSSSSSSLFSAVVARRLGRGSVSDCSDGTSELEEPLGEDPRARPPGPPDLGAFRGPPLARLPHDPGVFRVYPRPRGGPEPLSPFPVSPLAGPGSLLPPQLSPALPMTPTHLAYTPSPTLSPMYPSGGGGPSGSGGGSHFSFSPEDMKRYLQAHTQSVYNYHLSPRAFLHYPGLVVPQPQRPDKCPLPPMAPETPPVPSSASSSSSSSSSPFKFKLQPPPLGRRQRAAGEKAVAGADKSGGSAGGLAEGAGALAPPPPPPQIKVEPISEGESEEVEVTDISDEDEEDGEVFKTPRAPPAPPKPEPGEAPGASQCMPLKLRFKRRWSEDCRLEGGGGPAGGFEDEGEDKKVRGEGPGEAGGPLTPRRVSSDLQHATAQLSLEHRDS
Summary of the method: as §1

ETV3L = molecular target: T7, ETV3L (Homo sapiens, UniProt Q6ZN32 1-361); details: protein: recombinant; tags: N-terminal GST; dsDNA, one strand shown
T7 sequence: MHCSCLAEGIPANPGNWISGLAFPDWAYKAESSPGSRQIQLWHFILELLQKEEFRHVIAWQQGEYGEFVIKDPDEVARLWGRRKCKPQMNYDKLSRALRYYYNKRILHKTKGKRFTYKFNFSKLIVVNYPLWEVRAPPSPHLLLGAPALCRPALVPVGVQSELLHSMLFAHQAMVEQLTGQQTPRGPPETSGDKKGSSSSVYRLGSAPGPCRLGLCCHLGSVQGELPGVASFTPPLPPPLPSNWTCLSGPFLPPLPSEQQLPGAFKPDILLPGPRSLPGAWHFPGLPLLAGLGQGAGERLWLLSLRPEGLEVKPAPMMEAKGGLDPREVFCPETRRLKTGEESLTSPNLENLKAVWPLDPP
Summary of the method: as §1

ETS2 = molecular target: T8, ETS2 (Homo sapiens, UniProt P15036 1-469); details: protein: recombinant; tags: N-terminal GST; dsDNA, one strand shown
T8 sequence: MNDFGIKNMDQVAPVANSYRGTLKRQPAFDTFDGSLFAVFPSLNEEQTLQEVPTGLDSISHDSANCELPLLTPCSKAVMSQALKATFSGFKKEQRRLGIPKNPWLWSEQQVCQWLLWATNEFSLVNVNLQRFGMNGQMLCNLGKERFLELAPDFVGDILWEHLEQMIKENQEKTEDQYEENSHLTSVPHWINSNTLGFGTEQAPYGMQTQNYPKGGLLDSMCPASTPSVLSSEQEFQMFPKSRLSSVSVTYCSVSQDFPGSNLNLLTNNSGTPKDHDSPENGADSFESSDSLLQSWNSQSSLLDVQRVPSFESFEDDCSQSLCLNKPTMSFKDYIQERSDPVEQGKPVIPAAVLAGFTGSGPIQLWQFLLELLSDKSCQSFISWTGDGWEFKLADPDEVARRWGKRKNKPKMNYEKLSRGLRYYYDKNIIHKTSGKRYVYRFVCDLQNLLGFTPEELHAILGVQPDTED
Summary of the method: as §1

SPDEF = molecular target: T9, SPDEF (Homo sapiens, UniProt O95238 1-335); details: protein: recombinant; tags: N-terminal GST; dsDNA, one strand shown
T9 sequence: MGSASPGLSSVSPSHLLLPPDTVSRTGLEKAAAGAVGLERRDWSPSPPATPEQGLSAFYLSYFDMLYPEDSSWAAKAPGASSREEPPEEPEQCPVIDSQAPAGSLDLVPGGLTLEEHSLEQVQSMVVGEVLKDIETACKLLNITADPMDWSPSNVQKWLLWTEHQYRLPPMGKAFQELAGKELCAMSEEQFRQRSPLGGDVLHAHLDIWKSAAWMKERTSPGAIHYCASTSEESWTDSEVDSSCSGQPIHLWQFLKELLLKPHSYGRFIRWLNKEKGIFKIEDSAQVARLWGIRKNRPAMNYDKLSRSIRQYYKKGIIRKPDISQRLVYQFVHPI
Summary of the method: as §1

ETV7 = molecular target: T10, ETV7 (Homo sapiens, UniProt Q9Y603 1-341); details: protein: recombinant; tags: N-terminal GST; dsDNA, one strand shown
T10 sequence: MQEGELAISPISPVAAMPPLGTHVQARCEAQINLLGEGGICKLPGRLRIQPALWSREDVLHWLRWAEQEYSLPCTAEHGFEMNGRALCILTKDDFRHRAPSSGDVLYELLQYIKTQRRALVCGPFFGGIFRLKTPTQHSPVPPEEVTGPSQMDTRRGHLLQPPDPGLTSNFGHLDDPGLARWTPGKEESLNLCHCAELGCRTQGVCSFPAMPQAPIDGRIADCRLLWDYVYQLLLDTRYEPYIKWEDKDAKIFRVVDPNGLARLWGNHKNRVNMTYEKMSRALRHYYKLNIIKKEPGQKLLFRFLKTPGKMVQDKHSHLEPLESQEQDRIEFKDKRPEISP
Summary of the method: as §1

ELF5 = molecular target: T11, ELF5 (Homo sapiens, UniProt Q9UKW6-2 1-255); details: protein: recombinant; tags: N-terminal GST; dsDNA, one strand shown
T11 sequence: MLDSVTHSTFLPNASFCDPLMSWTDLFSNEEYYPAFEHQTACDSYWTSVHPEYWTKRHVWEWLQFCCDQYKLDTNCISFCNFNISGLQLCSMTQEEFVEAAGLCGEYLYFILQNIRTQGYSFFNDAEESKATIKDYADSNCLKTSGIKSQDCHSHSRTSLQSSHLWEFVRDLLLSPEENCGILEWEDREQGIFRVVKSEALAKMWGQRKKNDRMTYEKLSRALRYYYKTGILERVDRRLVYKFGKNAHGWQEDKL
Summary of the method: as §1

ETV3 = molecular target: T12, ETV3 (Homo sapiens, UniProt P41162-2 1-143); details: protein: recombinant; tags: N-terminal GST; dsDNA, one strand shown
T12 sequence: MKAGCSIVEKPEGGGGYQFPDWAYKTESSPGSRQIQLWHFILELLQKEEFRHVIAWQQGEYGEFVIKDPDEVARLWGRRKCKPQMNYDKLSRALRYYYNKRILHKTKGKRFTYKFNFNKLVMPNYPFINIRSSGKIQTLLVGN
Summary of the method: as §1

ETV6 = ETV6 (Homo sapiens, UniProt P41212 1-452); details: protein: recombinant; tags: N-terminal GST; dsDNA, one strand shown
Chain of ETV6 (P41212 whole entry): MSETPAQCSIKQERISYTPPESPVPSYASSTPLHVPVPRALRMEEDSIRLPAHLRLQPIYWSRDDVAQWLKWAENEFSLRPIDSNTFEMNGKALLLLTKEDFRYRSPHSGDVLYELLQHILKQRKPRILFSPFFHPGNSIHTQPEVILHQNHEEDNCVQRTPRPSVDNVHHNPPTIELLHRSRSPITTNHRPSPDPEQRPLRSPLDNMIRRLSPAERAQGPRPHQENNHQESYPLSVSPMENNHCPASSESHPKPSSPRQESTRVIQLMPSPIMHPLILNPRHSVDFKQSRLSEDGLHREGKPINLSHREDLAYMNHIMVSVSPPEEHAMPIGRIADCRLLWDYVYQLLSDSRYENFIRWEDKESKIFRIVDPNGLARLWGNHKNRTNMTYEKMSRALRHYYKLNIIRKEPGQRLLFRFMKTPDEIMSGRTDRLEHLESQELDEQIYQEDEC
Summary of the method: as §1

## TCCTCT
FEV
  binding signal: 1.63 fold enrichment (6-mer frequency, TF over GST control)
ETV5
  binding signal: 1.64 fold enrichment (6-mer frequency, TF over GST control)
HSF1
  binding signal: 1.51 fold enrichment (6-mer frequency, TF over GST control)
SPIC
  binding signal: 1.67 fold enrichment (6-mer frequency, TF over GST control)
ELF4
  binding signal: 1.69 fold enrichment (6-mer frequency, TF over GST control)
ELK4
  binding signal: 1.53 fold enrichment (6-mer frequency, TF over GST control)
ETV2
  binding signal: 1.68 fold enrichment (6-mer frequency, TF over GST control)
ELF3
  binding signal: 1.66 fold enrichment (6-mer frequency, TF over GST control)
CRX
  binding signal: 1.79 fold enrichment (6-mer frequency, TF over GST control)
ETV1
  binding signal: 1.74 fold enrichment (6-mer frequency, TF over GST control)
ERF
  binding signal: 1.68 fold enrichment (6-mer frequency, TF over GST control)
ETV3L
  binding signal: 1.74 fold enrichment (6-mer frequency, TF over GST control)
ETS2
  binding signal: 1.67 fold enrichment (6-mer frequency, TF over GST control)
SPDEF
  binding signal: 1.58 fold enrichment (6-mer frequency, TF over GST control)
ETV7
  binding signal: 1.67 fold enrichment (6-mer frequency, TF over GST control)
ELF5
  binding signal: 2.15 fold enrichment (6-mer frequency, TF over GST control)
ETV3
  binding signal: 1.63 fold enrichment (6-mer frequency, TF over GST control)
ETV6
  binding signal: 1.64 fold enrichment (6-mer frequency, TF over GST control)
